Measured values published in the supplement of paper PMC10849652.
The full data set covers some 7,900 targets. This sample favours those with a hit. About 0.6% of all pairs of compound and target were hits. Unmarked numbers belong to inactive results.

Legend:
Assay in all cases: log2 fold change, soluble protein after heating vs DMSO (PISA); higher = thermal stabilisation; K562 cells, 10 uM, 30 min; active = over 0.2 and 3.5 SD of the protein, either way, in both replicates (recomputed)
saracatinib = compound: CN1CCN(CCOc2cc(OC3CCOCC3)c3c(Nc4c(Cl)ccc5c4OCO5)ncnc3c2)CC1 [saracatinib]
Procedure, shortened: (§1)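 K562 cells at 2×10^6 cells/mL were exposed to 10 μM compound for 30 min, then aliquots were heated for 3 min across 48°C-58°C, pooled, and extracted in PBS containing 0.5% NP-40 at 4°C. The supernatant after 21,000xg for 90 min was taken as soluble protein and measured by TMTpro 16plex LC-MS/MS with channel sums equalised. Thermal stability is reported relative to control samples, with values from duplicates. Fold changes are given on a log2 scale.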

sotrastaurin = compound: CN1CCN(c2nc(C3=C(c4c[nH]c5ccccc45)C(=O)NC3=O)c3ccccc3n2)CC1 [sotrastaurin]
Procedure, shortened: as §1

alvocidib = compound: CN1CC[C@H](c2c(O)cc(O)c3c(=O)cc(-c4ccccc4Cl)oc23)[C@H](O)C1 [alvocidib]
Procedure, shortened: as §1

[1] = compound: CNC(=O)C1=CC=CC=C1NC2=NC(=NC=C2Cl)NC3=C(C=C(C=C3)N4CCOCC4)OC
Procedure, shortened: as §1

defactinib = compound: CNC(=O)c1ccc(Nc2ncc(C(F)(F)F)c(NCc3nccnc3N(C)S(C)(=O)=O)n2)cc1 [defactinib]
Procedure, shortened: as §1

rucaparib = compound: CNCc1ccc(-c2[nH]c3cc(F)cc4c3c2CCNC4=O)cc1 [rucaparib]
Procedure, shortened: as §1

[2] = compound: CNc1nc(-c2ccc3c(N)n[nH]c3c2)cc(N2C[C@@H](C(=O)NC3CCCCC3)CC[C@H]2C)n1
Procedure, shortened: as §1

encorafenib = compound: COC(=O)N[C@@H](C)CNc1nccc(-c2cn(C(C)C)nc2-c2cc(Cl)cc(NS(C)(=O)=O)c2F)n1 [encorafenib]
Procedure, shortened: as §1

[3] = compound: COC(=O)[C@H](CCSC)NC(=O)C1=C(C=C(C=C1)NC[C@H](CS)N)C2=CC=CC=C2
Procedure, shortened: as §1

[4] = compound: COC1=CC=C(C=C1)CN2C=CC3=C2C=C(C=C3)C(=O)NO
Procedure, shortened: as §1

filanesib = compound: CON(C)C(=O)N1N=C(c2cc(F)ccc2F)S[C@@]1(CCCN)c1ccccc1 [filanesib]
Procedure, shortened: as §1

zotarolimus = compound: CO[C@H]1C[C@@H]2CC[C@@H](C)[C@@](O)(O2)C(=O)C(=O)N2CCCC[C@H]2C(=O)O[C@H]([C@H](C)C[C@@H]2CC[C@H](n3cnnn3)[C@H](OC)C2)CC(=O)[C@H](C)/C=C(\C)[C@@H](O)[C@@H](OC)C(=O)[C@H](C)C[C@H](C)/C=C/C=C/C=C/1C [zotarolimus]
Procedure, shortened: as §1

idasanutlin = compound: COc1cc(C(=O)O)ccc1NC(=O)[C@@H]1N[C@@H](CC(C)(C)C)[C@](C#N)(c2ccc(Cl)cc2F)[C@H]1c1cccc(Cl)c1F [idasanutlin]
Procedure, shortened: as §1

alisertib = compound: COc1cc(Nc2ncc3c(n2)-c2ccc(Cl)cc2C(c2c(F)cccc2OC)=NC3)ccc1C(=O)O [alisertib]
Procedure, shortened: as §1

[5] = compound: COc1cc2nc(-c3cc(F)ccc3O)nc(N[C@@H]3CNC[C@H]3C(C)(C)O)c2cc1OC
Procedure, shortened: as §1

gefitinib = compound: COc1cc2ncnc(Nc3ccc(F)c(Cl)c3)c2cc1OCCCN1CCOCC1 [gefitinib]
Procedure, shortened: as §1

[6] = compound: COc1cccc2cc(-c3nc([C@H]4CC[C@H](C(=O)O)CC4)n4ncnc(N)c34)[nH]c12
Procedure, shortened: as §1

lapatinib = compound: CS(=O)(=O)CCNCc1ccc(-c2ccc3ncnc(Nc4ccc(OCc5cccc(F)c5)c(Cl)c4)c3c2)o1 [lapatinib]
Procedure, shortened: as §1

pictilisib = compound: CS(=O)(=O)N1CCN(Cc2cc3nc(-c4cccc5[nH]ncc45)nc(N4CCOCC4)c3s2)CC1 [pictilisib]
Procedure, shortened: as §1

Tubastatin A = compound: CN1CCc2c(c3ccccc3n2Cc2ccc(C(=O)NO)cc2)C1 [Tubastatin A]
Procedure, shortened: as §1

Chain of UniProt Q9UK58 (Q9UK58 whole entry, looked up): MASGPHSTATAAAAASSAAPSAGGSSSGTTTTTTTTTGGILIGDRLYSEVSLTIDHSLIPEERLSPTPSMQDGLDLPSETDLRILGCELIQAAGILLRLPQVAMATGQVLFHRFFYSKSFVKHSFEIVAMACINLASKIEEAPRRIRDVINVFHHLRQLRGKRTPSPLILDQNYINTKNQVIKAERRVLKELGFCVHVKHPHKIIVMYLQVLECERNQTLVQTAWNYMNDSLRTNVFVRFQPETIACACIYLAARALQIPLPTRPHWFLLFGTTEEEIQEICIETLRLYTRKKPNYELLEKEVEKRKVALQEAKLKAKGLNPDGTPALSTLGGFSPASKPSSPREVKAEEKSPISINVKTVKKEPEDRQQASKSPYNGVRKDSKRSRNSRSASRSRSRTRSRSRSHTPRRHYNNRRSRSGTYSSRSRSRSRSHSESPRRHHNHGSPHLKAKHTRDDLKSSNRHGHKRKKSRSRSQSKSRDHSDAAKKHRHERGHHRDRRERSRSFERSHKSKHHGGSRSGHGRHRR
Chain of UniProt P11802 (P11802 whole entry, looked up): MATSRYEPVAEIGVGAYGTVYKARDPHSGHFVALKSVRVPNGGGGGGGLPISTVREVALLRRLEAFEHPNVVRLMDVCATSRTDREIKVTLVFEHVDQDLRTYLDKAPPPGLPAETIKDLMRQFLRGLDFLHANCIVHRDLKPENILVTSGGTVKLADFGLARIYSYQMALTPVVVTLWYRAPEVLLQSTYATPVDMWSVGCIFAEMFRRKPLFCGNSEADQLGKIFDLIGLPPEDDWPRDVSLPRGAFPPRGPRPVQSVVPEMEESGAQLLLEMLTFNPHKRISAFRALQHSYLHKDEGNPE
Chain of UniProt P46527 (P46527 whole entry, looked up): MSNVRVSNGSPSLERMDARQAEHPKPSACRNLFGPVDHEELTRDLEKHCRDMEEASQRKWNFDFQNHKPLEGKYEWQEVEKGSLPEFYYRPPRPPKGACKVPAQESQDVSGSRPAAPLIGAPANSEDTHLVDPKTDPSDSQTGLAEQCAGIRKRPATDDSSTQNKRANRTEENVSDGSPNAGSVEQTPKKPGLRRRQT
Chain of UniProt Q14746 (Q14746 whole entry, looked up): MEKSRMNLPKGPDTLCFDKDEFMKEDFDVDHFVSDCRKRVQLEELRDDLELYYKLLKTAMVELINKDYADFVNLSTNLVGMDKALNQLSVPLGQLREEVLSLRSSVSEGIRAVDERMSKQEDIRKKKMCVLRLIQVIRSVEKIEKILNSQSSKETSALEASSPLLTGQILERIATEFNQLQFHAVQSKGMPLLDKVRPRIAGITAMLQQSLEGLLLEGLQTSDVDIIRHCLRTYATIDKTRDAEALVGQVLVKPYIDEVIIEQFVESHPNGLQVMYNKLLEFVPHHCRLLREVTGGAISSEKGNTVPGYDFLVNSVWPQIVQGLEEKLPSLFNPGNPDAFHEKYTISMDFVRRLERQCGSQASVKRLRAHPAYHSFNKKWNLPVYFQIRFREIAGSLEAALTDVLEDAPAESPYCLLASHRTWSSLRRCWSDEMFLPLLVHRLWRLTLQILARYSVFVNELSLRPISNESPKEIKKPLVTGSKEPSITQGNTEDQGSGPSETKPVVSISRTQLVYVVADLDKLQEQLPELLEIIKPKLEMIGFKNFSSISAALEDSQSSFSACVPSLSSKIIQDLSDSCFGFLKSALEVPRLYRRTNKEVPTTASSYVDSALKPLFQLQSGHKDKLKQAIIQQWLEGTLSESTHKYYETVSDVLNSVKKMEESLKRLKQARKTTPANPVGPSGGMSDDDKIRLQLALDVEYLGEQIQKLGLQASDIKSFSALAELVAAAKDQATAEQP
Chain of UniProt P48729 (P48729 whole entry, looked up): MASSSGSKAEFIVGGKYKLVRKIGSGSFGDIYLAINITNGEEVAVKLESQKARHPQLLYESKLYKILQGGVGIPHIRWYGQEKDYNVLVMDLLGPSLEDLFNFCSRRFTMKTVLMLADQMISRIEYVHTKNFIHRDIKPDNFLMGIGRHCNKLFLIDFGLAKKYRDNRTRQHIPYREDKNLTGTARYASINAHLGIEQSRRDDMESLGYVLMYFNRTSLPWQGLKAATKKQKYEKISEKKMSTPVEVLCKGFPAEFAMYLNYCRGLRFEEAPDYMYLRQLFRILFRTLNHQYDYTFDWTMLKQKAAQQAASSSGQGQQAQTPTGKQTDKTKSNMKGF
Chain of UniProt Q92851 (Q92851 whole entry, looked up): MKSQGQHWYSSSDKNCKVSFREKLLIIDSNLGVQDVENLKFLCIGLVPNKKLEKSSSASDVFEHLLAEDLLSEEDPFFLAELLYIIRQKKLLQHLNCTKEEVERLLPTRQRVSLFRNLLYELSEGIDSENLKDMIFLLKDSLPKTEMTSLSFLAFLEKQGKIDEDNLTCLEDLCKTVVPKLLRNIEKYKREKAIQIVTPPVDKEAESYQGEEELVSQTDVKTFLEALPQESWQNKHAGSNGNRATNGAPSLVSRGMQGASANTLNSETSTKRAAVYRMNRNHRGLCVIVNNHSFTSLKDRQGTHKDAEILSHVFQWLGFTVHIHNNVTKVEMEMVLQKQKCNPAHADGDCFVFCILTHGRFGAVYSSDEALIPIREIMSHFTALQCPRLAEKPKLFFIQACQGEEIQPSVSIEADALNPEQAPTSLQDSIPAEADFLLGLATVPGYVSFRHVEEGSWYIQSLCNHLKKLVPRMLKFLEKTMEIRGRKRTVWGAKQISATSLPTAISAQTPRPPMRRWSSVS
Chain of UniProt Q96LT7 (Q96LT7 whole entry, looked up): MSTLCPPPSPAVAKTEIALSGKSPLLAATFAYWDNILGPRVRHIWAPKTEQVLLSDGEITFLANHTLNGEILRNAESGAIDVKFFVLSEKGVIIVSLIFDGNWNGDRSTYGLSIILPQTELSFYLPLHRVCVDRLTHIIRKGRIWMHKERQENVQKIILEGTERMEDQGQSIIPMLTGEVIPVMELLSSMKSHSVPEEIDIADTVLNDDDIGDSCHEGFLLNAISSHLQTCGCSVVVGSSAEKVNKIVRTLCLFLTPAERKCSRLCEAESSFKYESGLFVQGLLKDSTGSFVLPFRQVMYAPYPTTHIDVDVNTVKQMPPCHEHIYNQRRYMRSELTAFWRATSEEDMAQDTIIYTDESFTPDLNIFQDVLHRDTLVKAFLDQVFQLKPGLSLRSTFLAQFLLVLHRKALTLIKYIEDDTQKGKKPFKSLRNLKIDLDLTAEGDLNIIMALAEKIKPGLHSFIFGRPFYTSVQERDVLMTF
Chain of UniProt O60583 (O60583 whole entry, looked up): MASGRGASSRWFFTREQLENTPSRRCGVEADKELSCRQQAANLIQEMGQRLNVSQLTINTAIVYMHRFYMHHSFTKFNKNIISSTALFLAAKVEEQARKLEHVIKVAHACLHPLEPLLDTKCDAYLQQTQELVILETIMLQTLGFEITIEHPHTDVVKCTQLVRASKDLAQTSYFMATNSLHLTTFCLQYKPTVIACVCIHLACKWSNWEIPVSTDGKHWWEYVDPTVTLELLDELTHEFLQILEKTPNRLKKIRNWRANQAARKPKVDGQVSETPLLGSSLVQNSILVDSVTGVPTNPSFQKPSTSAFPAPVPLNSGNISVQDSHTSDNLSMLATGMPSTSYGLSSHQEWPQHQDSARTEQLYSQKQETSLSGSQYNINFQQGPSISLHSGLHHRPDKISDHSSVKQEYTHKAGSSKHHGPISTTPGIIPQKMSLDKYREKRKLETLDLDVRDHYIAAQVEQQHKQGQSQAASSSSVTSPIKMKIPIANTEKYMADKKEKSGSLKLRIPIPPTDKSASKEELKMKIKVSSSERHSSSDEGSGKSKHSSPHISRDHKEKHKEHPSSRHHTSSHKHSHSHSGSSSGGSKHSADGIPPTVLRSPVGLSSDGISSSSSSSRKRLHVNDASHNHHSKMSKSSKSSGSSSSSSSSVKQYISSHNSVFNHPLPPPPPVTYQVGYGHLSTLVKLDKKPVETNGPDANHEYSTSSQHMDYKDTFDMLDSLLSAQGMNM
Chain of UniProt P33552 (P33552 whole entry, looked up): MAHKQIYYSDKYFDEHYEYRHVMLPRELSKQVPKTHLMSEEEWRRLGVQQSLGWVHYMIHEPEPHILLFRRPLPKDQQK
Chain of UniProt O75503 (O75503 whole entry, looked up): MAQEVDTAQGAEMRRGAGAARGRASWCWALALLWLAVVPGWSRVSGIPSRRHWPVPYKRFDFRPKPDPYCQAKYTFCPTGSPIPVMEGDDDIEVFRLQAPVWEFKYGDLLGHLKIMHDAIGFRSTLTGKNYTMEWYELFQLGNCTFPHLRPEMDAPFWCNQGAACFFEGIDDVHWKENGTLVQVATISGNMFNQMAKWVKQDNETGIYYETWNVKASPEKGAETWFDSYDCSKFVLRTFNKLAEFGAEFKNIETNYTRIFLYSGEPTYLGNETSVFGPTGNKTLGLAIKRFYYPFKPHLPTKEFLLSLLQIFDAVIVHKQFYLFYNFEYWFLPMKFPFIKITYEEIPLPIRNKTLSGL

| Target | log2 fold change (saracatinib) | log2 fold change (sotrastaurin) | log2 fold change (alvocidib) | log2 fold change [1] | log2 fold change (defactinib) | log2 fold change (rucaparib) | log2 fold change [2] | log2 fold change (encorafenib) | log2 fold change [3] | log2 fold change [4] | log2 fold change (filanesib) | log2 fold change (zotarolimus) | log2 fold change (idasanutlin) | log2 fold change (alisertib) | log2 fold change [5] | log2 fold change (gefitinib) | log2 fold change [6] | log2 fold change (lapatinib) | log2 fold change (pictilisib) | log2 fold change (Tubastatin A) |
| --- | --- | --- | --- | --- | --- | --- | --- | --- | --- | --- | --- | --- | --- | --- | --- | --- | --- | --- | --- | --- |
| CDK4 (UniProt P11802) | -0.03 | -0.028 | 0.098 | 0.07 | -0.039 | 0.051 | -0.057 | -0.008 | -0.07 | -0.111 | 0.09 | -0.071 | 0.061 | 0.062 | -0.049 | 0.017 | -0.057 | -0.031 |  |  |
| CDKN1B (UniProt P46527) | 0.29 | 0.129 | 0.256 | -0.247 | 0.163 |  | -0.298 |  | 0.028 | 0.085 | -0.02 | -0.007 | -0.033 | 0.068 | 0.104 | 0.124 | -0.076 | -0.03 | -0.02 |  |
| CLN5 (UniProt O75503) | -0.283 | -0.008 | 0.01 | 0.032 |  |  | -0.715 |  |  | 0.021 | -0.385 | 0.075 | 0.049 | 0.265 | -0.65 | -0.341 | 0.27 | -0.028 |  | 0.079 |
| CASP10 isoform 4 (UniProt Q92851) | 0.034 | -0.138 | -0.116 |  | 0.028 | 0.111 | 0.04 | 0.164 | -0.039 | 0.012 | 0.078 | 0.062 | -0.049 | 0.009 | -0.089 | -0.036 | -0.128 | -0.047 | 0.079 | 0.127 |
| C9orf72 (UniProt Q96LT7) | 0.071 | 0.129 | -0.04 | -0.071 | -0.056 |  | -0.021 |  | 0 | -0.06 | -0.054 | -0.115 | -0.026 | 0.062 | -0.013 | -0.034 | -0.062 | 0.062 | -0.015 | -0.126 |
| COG2 (UniProt Q14746) | 0.001 | -0.32 | 0.137 | -0.135 |  | -0.272 | -0.085 | 0.007 |  | -0.006 | 0.25 | -0.048 | -0.053 | 0.58 |  | -0.187 | 0.631 (active) |  |  | -0.08 |
| CCNT2 (UniProt O60583) | -0.016 | -0.372 |  |  |  | -0.112 | 0.04 | 0.119 |  |  | 0.102 |  | 0.143 | 0.039 | -0.291 | 0.163 | -0.131 | 0.085 | 0.121 | 0.157 |
| CCNL1 (UniProt Q9UK58) |  |  |  | -0.179 |  |  |  |  |  |  |  |  |  | 0.119 |  |  | 0.167 |  |  |  |
| CFAP47 (UniProt Q6ZTR5) | 0.001 |  |  |  | -0.063 | -0.062 | -0.142 | -0.173 | 0.084 |  |  |  | -0.496 |  | 0.031 |  |  | -0.106 |  |  |
| CAD (UniProt H7BZB3) |  |  |  |  |  |  |  |  |  |  |  |  | -0.006 |  |  |  |  |  |  |  |
| CSNK1A1 isoform 3 (UniProt P48729) |  |  |  |  |  |  |  |  |  |  |  |  |  |  | -0.006 |  | 0.091 | 0.129 |  |  |
| CKS2 (UniProt P33552) | -0.044 |  |  |  |  | 0.025 | -0.101 | 0.078 |  |  |  |  | 0.193 | -0.029 | 0.184 | 0.093 | 0.14 | -0.036 | -0.666 | 0.031 |
